MsrA inhibitor: bovine MsrA enzyme inhibitors, primary screen, biochemical, absorbance, HTS | Methionine sulfoxide reductase A (Bos taurus) | purified bovine MsrA, absorbance read-out | inhibition, % at 15.5 µM | 360,000 tested, 0.75% active | AID 651718, 2012; in the data active = inhibition above about 4.5%;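 note: 0% = vehicle wells with enzyme and 100% = reference inhibitor wells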
PG9 Ab binder: binders of HIV-1 gp120 antibody PG9, primary screen, biochemical, TR-FRET | HIV-1 gp120 / PG9 antibody interaction | TR-FRET gp120-PG9 antibody binding | inhibition, % at 6.7 µM | 360,000 tested, 0.43% active | AID 624416, 2012; in the data active = inhibition above about 8.5%
sPLA2-III inh: human group III sPLA2 inhibitors, primary screen, biochemical, QFRET, BODIPY PC-A2 liposome substrate. AID 743126, 2013. QFRET BODIPY PC-A2 liposome hydrolysis, fluorescence. inhibition, % at 12.2 µM. Group 3 secretory phospholipase A2 (Homo sapiens), Q9NZ20. 370,000 tested, 0.56% active;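 active = inhibition above mean plus 3 SD of compounds lying within the high and low control bounds, cut at about 19% in these data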;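 note: 0% = median of test compound wells and 100% = no enzyme DMSO wells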
Target sequence (Q9NZ20 whole entry, looked up): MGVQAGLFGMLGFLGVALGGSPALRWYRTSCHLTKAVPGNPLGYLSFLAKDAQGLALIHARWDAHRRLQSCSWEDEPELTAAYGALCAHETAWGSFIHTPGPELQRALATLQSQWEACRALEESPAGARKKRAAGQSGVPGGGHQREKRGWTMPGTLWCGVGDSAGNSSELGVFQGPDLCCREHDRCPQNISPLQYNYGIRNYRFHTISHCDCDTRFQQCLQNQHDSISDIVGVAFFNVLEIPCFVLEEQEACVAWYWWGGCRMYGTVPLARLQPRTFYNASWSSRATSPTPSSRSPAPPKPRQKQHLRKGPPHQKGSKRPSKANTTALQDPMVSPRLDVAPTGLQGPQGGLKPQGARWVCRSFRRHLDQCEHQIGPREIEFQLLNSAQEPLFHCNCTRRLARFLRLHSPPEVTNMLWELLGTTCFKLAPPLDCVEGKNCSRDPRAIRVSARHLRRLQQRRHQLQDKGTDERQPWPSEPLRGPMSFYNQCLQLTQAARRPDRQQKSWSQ
bovine MsrA act: bovine MsrA enzyme activators, primary screen, biochemical, absorbance, HTS; purified bovine MsrA, absorbance read-out; activation, % at 10.6 µM; 360,000 tested, 0.3% active; in the data active = activation above about 7.5%;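 note: 0% = vehicle and 100% = reference activator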
rCAG binder: binders of r(CAG) RNA repeats, primary screen, biochemical, fluorescence. r(CAG) RNA repeat, TO-PRO-1 dye displacement fluorescence. inhibition, % at 3 µM. 370,000 tested, 1.3% active;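 active = inhibition above the plate cutoff, the mean of all test compounds on that plate plus 3 SD, cut at about 35% in these data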;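 note: 0% = DMSO alone and 100% = 100 µM mitoxantrone as full dye displacement; higher means more dye released from RNA so lower well fluorescence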
hGIII sPLA2 conf: human group III sPLA2 inhibitors, confirmation, biochemical, QFRET, triplicate; shares compounds with sPLA2-III inh; recombinant hGIII-sPLA2, BODIPY PC-A2 QFRET fluorescence; inhibition, % at 12.2 µM; 2,000 tested, 34% active;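 active = mean inhibition across triplicates above the hit cutoff set in the earlier primary screen, cut at about 19% in these data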;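 note: 0% = enzyme with DMSO and 100% = DMSO wells lacking enzyme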
BODIPY interf: 535nm fluorescence optical interference, confirmation, artefact control for HGIII-sPLA2 inhibitor project, biochemical, QFRET | 2,000 tested, 8.5% active | inhibition, % at 12.2 µM | shares compounds with sPLA2-III inh | BODIPY FL product fluorescence interference;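 active = average inhibition above the solvent-only control mean plus 3 SD, cut at about 6% in these data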;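 note: 0% = DMSO with substrate plus product and 100% = DMSO with substrate alone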
535nm interf DR: 535nm fluorescence optical interference, dose response, artefact control for HGIII-sPLA2 inhibitor project, biochemical, QFRET; shares compounds with sPLA2-III inh; BODIPY FL product fluorescence interference, cell-free; IC50, µM; 240 tested, under 10 active; AID 743455, 2014;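 active = IC50 at or below 10 µM; inactive = IC50 above 10 µM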
Starred values were filed as active, the others as inactive; . = not tested or not shown. This is a sample that favours compounds with a hit; in the whole collection about 3.2% have one here.

SMILES | MsrA inhibitor | PG9 Ab binder | sPLA2-III inh | bovine MsrA act | rCAG binder | hGIII sPLA2 conf | BODIPY interf | others
C=CCN1[C@@H](C)COc2cccc(N3CCSCC3)c2S1(=O)=O | . | . | 10 | . | 0 | . | .
COC(=O)c1ccccc1NS(=O)(=O)c1ccc2c3c(cccc13)C(=O)N2 | 0 | -1 | -30 | -2 | 9 | . | .
Cc1ccc(/C(O)=C2/C(=O)C(=O)N(CCN3CCOCC3)C2c2cccnc2)cc1 (stereo not given) | 2 | 0 | 1 | 1 | -1 | . | .
Cc1ccc(NC(=S)NC2CCCC2)c(C)c1 | 0 | 0 | 19* | 0 | -4 | 17 | -2
COc1ccc(-c2c(C)nc3c(-c4ccc(F)cc4)cnn3c2N)cc1 | 0 | 1 | 19* | -1 | 1 | 2 | -7
O=C(NC1CCCCN(Cc2ccc(Cl)cc2)C1=O)c1cccs1 (stereo not given) | . | . | 10 | . | 2 | . | .
CC(C)NC(=S)N/N=C/c1cc(Br)ccc1O | 2 | -1 | 29* | -4 | 9 | 5 | 5
CC1(C(=O)O)CCCN(C(=O)c2cccnc2Oc2ccccc2)C1 (stereo not given) | 0 | 0 | 5 | -5 | 1 | . | .
O=C(Cc1noc2ccccc12)NNC(=S)Nc1ccc(Cl)cc1 | 1 | -1 | 29* | 0 | 24 | 26* | 1
Cc1ccc(OCCCC(=O)Nc2ccc(S(=O)(=O)Nc3ccccn3)cc2)cc1 | 1 | -1 | 9 | 0 | 0 | . | .
Oc1c(CN2CCCCC2)ccc2cccnc12 | 1 | 0 | 21* | -1 | 5 | 1 | -44
OC(c1ccccc1)c1ccccc1CN1CCCNC1=S (stereo not given) | 0 | -1 | 19* | -7 | 4 | 10 | -1
CCOC(=O)c1c(C)[nH]c(C(=O)N/N=C/c2cc([N+](=O)[O-])ccc2O)c1C | 1 | 0 | 24* | -4 | 4 | 5 | 6.1*
Cc1ccc(S(=O)(=O)N2CCCC2C(=O)N2CCc3ccccc3C2)cc1C (stereo not given) | . | . | 3 | . | 2 | . | .
Cc1ccc(C(=O)NN=Cc2ccc3c(c2)OCO3)cc1 | 3 | 1 | -3 | 2 | 3 | . | .
C/C(=N\NC(=O)c1nn(C)c(C)c1Br)c1ccc(NC(=O)c2ccccc2F)cc1 | 0 | -2 | 22* | -1 | -3 | -1 | -11
CCOC(=O)[C@]12CCCC=C1N(Cc1ccc(OC)cc1)C(=O)[C@@H]2CC(=O)N1CCN(C(=O)c2ccco2)CC1 | . | . | 4 | . | 4 | . | .
COc1ccc(C(NC(C)=O)c2nccc3cc(OC)c(OC)cc23)cc1OC (stereo not given) | 0 | 1 | 20* | 0 | -5 | 4 | -2
CCN(CC)C(=O)CC[C@H]1CC[C@]2(CCCN(C(=O)C(C)(C)C)C2)O1 | . | . | 4 | . | -3 | . | .
O=C(NCc1cccs1)c1cnn2cccnc12 | 1 | -1 | 24* | -3 | -2 | -5 | -5
COc1ccc(OC)c(CN2C(=O)COc3ccccc3C2c2nnnn2C2CCCC2)c1 (stereo not given) | . | . | -2 | . | 0 | . | .
CCCCNC(=S)NNC(=O)c1nn(C)cc1Cl | 0 | 0 | 23* | 5 | 3 | 27* | -1
O=[N+]([O-])c1cc(-c2n[nH]c(-c3ccccc3)n2)cc([N+](=O)[O-])c1 | 2 | 0 | 6 | -9 | 4 | . | .
CC[C@@]1(c2cccc(Cl)c2)C(=O)N(C(=O)OC(C)C)N1C(=O)OC(C)C | . | . | 3 | . | -1 | . | .
O=C1c2ccccc2C(=O)c2c1cccc2N1CCOCC1 | 1 | -21 | 22* | -1 | 1 | 32* | 5 | 535nm interf DR=>122
SMILES | MsrA inhibitor | PG9 Ab binder | sPLA2-III inh | bovine MsrA act | rCAG binder | hGIII sPLA2 conf | BODIPY interf | others
CN[C@H]1C[C@H]2c3[nH]c4c(-c5cccc(C)c5)cccc4c3CCN2C[C@H]1[C@H](C)O | . | . | -6 | . | 13 | . | .
C[C@H](CO)N1C[C@H](C)[C@@H](CN(C)Cc2ccc3c(c2)OCO3)Oc2ccc(NS(C)(=O)=O)cc2C1=O | 1 | 0 | 1 | -2 | -1 | . | .
C=CCOC(=O)N1CCC(NS(=O)(=O)c2ccc3c(c2)CCN3C(C)=O)CC1 | . | . | 3 | . | 5 | . | .
O=C(COC(=O)c1cc(S(=O)(=O)N2CCCC2)ccc1O)Nc1ccc(S(=O)(=O)N2CCOCC2)cc1 | 1 | -1 | -8 | -2 | 27 | . | .
O=[N+]([O-])c1ccc(N/N=C/c2sc(N3CCOCC3)nc2-c2ccccc2)c(S(=O)(=O)Nc2ccc(Cl)cc2)c1 | 0 | 0 | -2 | -2 | 11 | . | .
COc1cccc(C(=O)Oc2cc3c4c(c2)C(C)=CC(C)(C)N4C(=O)C3=O)c1 | 0 | -1 | 32* | -1 | -2 | 53* | 3 | 535nm interf DR=>122
CCN(CC)C(=O)CC[C@H]1CC[C@]2(CCCN(C(=O)c3ccc4ccccc4n3)C2)O1 | . | . | 7 | . | -2 | . | .
CCOc1ccc(-n2c(COc3ccc(Cl)cc3)nnc2SCC(=O)Nc2ccc(OCc3ccccc3)cc2)cc1 | . | . | -6 | . | 8 | . | .
NC(c1ccc(F)c(F)c1)c1nc(-c2ccc3ccccc3c2)cs1 (stereo not given) | 0 | 1 | -2 | 0 | 3 | . | .
Cc1cccc(N2CN(Cc3cccnc3)CNC2=S)c1 | 1 | 0 | 19* | -10 | -1 | -4 | -7
COc1ccc(-n2c(N)c(-c3nc4ccccc4n3C)sc2=S)cc1 | 1 | 1 | 3 | -4 | 5 | . | .
O=C(/C=C/c1cccnc1)c1ccc(O)cc1 | 2 | 1 | 22* | -4 | 1 | 4 | -7
COc1ccc(-n2cnc3c(N)nc(N)nc32)cc1 | 1 | 3 | 20* | -4 | 2 | -2 | -5
CCOC(=O)Cn1cc(CN2C(C(=O)OC)CN(C3CCCC3)CCS2(=O)=O)nn1 (stereo not given) | . | . | 14 | . | 3 | . | .
CC(C)C[C@@H]1COc2cc(Br)ccc2S(=O)(=O)N1Cc1cn(CCC2OCCCO2)nn1 | . | . | 23* | . | 4 | 0 | -29
Cc1cc(C)c(C)c(N=Nc2nc3ccccc3n2C)c1C | 2 | -3 | 21* | -9 | -1 | 39* | -3 | 535nm interf DR=>122

Assay outcomes deposited in PubChem BioAssay by The Scripps Research Institute Molecular Screening Center.
